The source of these data is PubChem BioAssay (EPA / NIEHS).

Experiment [1] in a line: ATG_NF_kB_CIS: Attagene CIS-FACTORIAL HepG2 Assay for human Nuclear Factor Kappa B (NF-kB) (AID 2282991). As to conditions: HepG2 Attagene cis-factorial NF-kB reporter mRNA; actives raise or lower the signal. The gist of the method:
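Read-out: reporter transcript levels quantified by RT-PCR plus capillary electrophoresis of 6-FAM-labelled, HpaI-cut fragments. Transfected HepG2 cells, 24 h compound exposure, endogenous NF-kB-driven cis element; gain or loss scored versus DMSO.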

Experiment [2] is described as follows: ATG_NRF2_ARE_CIS: Attagene CIS-FACTORIAL HepG2 Assay for human Nuclear Factor Erythroid 2 Related Factor 2 (NFR2) response to Antioxidant Response Elements (ARE) (AID 2282992).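 On AC50: reporter mRNA level measured by RT-PCR and capillary electrophoresis fluorescence.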 As to conditions: HepG2 Attagene ARE/NRF2 reporter, transcription factor activity; actives raise or lower the signal. The gist of the method:
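HepG2 cells transiently transfected with multiplexed cis-regulated reporter transcription units measure endogenous transcription factor activity. Reporter mRNA at 24 h is quantified by RT-PCR, fluorescent labelling and capillary electrophoresis, with bidirectional fitting relative to DMSO.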

The nature of experiment [3]: ATG_Oct_MLP_CIS: Attagene CIS-FACTORIAL HepG2 Assay for human Octamer-Binding Transcription Factor (Oct) (AID 2282993). As to conditions: HepG2 Attagene cis-factorial Oct reporter, mRNA; actives raise or lower the signal. The gist of the method: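 HepG2 cells transiently transfected with cis-promoter-driven multiplexed reporter transcription units, dosed for 24 h. Reporter mRNA quantified by RT-PCR, fluorescent labelling, HpaI digestion and capillary electrophoresis; bidirectional fits versus DMSO baseline.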

For experiment [4], the target named is Cellular tumor antigen p53 (Homo sapiens) (UniProt P04637). Briefly: ATG_p53_CIS: Attagene CIS-FACTORIAL HepG2 Assay for human p53 Transcription Factor (AID 2282994). The following applies: HepG2 p53 cis-element reporter, Attagene mRNA; actives raise or lower the signal. Summed up: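 HepG2 cells transiently transfected with multiplexed cis-regulated reporter transcription units read endogenous TF activity. After 24 h compound exposure, reporter mRNA was quantified by RT-PCR, fluorescent labelling, HpaI digestion and capillary electrophoresis; bidirectional fits versus DMSO baseline.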

Experiment [5] in a line: BSK_3C_TissueFactor: BioMAP Diversity Plus: 3C Assay for Tissue Factor Biomarker Activity (AID 2282997). The following applies: BioMAP 3C HUVEC, tissue factor biomarker readout; actives raise or lower the signal. Summed up: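 Primary human umbilical vein endothelial cells in the 3C system were exposed to test chemical for 24 h, then Tissue Factor measured by ELISA. Activity was fitted bidirectionally against DMSO as negative control and baseline.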

A short description of experiment [6]: BSK_3C_uPAR: BioMAP Diversity Plus: 3C Assay for Urokinase-type plasminogen activator receptor (uPAR) Biomarker Activity (AID 2282998). As to conditions: BioMAP 3C HUVEC, uPAR biomarker ELISA; actives raise or lower the signal. The gist of the method: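 Human umbilical vein endothelial primary cells were exposed to test chemical for 24 h. Cell-surface uPAR was then quantified by ELISA, and responses were fitted bidirectionally against DMSO as negative control and baseline.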
In general terms: In an ELISA, binding on a coated surface is turned into a signal by an enzyme label.

A short description of experiment [7]: BSK_3C_VCAM1: BioMAP Diversity Plus: 3C Assay for Vascular cell adhesion molecule 1 (VCAM1) Biomarker Activity (AID 2282999). The following applies: BioMAP 3C HUVEC, VCAM1 ELISA, cytokine-stimulated; actives raise or lower the signal. Summed up:
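Human umbilical vein endothelial cells (3C system), biomarker read by ELISA 24 h after dosing; bidirectional fit against DMSO baseline. Cytotoxicity tracked by SRB total-protein staining in parallel cultures at biomarker time.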

Experiment [8] is described as follows: BSK_4H_Eotaxin3: BioMAP Diversity Plus: 4H Assay for Eotaxin 3 Biomarker Activity (AID 2283000).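 On outcome: CCL26 protein level quantified by ELISA in parallel with SRB cytotoxicity check.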 The following applies: primary human endothelial cells (HUVEC); actives raise or lower the signal. The gist of the method: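 HUVEC, 24 h post-dose, ELISA for Eotaxin-3/CCL26. Gain or loss of signal fitted bidirectionally vs DMSO baseline.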
The target in experiment [9] is human Peroxisome Proliferator-activated Receptor alpha (PPARa), PPARA (gene 5465) (UniProt Q07869). Description: ATG_PPARa_TRANS: Attagene TRANS-FACTORIAL HepG2 Assay for human Peroxisome Proliferator-activated Receptor alpha (PPARa) (AID 2283001; active means hit-call score of the fitted dose curve at least 0.9, where 1 is the maximum;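 on AC50: potency for gain of reporter signal over DMSO so agonist or activator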). The gist of the method: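 HepG2 cells transiently transfected with multiplexed GAL4-UAS reporters driven by exogenous chimeric NR-Gal4 proteins; reporter mRNA measured after 24 h dosing. Read-out by RT-PCR, 6-FAM labelling, HpaI digestion and capillary electrophoresis; gain of signal versus DMSO.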

The target in experiment [10] is human Peroxisome Proliferator-activated Receptor delta (PPARd), PPARD (gene 5467) (UniProt Q03181). Briefly: ATG_PPARd_TRANS: Attagene TRANS-FACTORIAL HepG2 Assay for human Peroxisome Proliferator-activated Receptor delta (PPARd) (AID 2283002; active means hit-call score of the fitted dose curve at least 0.9, where 1 is the maximum). The gist of the method:
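Read-out: reporter mRNA induction, quantified by fluorescent RT-PCR products resolved by capillary electrophoresis. Human HepG2 liver cells carried transiently transfected Gal4-UAS reporter constructs with chimeric NR-Gal4 fusions. Cells were dosed for 24 h; DMSO served as baseline.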

Several values for one entry are separate records, joined by “and”; a condition that tells them apart may be missing. Equal entries are not always repeated. Inconclusive results are not listed. Some compounds were tested as several samples or in several runs, with calls that do not always agree. Activity calls are given as the source filed them. How the source made its calls, unless noted: active means hit-call score of the fitted dose curve at least 0.9, where 1 is the maximum; inactive means score below 0.9.

human Peroxisome Proliferator-activated Receptor alpha (PPARa), PPARA (gene 5465), sequence (Q07869 whole entry, looked up, the tested form may be a part): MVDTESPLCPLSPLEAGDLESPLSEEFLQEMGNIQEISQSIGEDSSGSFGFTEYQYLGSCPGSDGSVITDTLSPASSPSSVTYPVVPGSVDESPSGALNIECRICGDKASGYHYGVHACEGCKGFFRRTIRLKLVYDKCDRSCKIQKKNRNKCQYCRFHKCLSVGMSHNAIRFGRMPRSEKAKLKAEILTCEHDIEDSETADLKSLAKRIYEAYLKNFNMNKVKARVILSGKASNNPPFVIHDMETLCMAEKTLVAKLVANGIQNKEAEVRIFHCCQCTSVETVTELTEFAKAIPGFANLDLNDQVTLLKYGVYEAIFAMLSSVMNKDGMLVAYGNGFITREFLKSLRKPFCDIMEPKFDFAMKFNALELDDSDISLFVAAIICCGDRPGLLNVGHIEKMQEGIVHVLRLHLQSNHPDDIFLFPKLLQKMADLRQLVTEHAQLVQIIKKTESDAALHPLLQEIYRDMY
human Peroxisome Proliferator-activated Receptor delta (PPARd), PPARD (gene 5467), sequence (Q03181 whole entry, looked up, the tested form may be a part): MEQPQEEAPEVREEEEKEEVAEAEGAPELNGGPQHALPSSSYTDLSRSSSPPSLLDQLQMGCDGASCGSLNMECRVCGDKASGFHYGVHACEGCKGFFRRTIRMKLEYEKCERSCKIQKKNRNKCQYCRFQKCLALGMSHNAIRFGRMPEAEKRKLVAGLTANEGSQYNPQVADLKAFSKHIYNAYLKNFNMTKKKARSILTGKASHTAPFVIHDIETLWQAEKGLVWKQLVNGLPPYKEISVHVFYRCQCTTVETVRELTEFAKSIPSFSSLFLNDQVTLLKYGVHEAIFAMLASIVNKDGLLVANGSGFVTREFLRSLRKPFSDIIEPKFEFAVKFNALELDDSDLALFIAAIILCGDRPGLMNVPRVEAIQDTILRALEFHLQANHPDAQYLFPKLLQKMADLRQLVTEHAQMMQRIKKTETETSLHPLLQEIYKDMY
Cellular tumor antigen p53 (Homo sapiens), sequence (P04637 whole entry, looked up): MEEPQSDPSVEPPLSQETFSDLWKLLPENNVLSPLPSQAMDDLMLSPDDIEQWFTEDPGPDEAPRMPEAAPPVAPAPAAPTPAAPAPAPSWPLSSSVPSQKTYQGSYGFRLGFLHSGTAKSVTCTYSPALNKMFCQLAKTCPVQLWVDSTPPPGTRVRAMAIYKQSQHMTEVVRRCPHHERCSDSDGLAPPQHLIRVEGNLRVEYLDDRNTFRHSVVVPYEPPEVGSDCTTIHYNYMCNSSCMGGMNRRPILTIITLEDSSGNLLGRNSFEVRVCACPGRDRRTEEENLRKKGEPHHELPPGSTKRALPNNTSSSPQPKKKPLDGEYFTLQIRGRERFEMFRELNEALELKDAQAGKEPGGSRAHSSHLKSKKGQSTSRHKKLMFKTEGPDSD

Usually AC50 stands for the midpoint of the concentration-response curve, whichever way the signal moves. On to `Nc1nc(Cl)nc2c1ncn2[C@H]1C[C@H](O)[C@@H](CO)O1`, for which the values for the AC50 in [1], in experiment [5] and in experiment [9] were 16.9 µM (active), 0.494 µM (active) and 66.5 µM (active), respectively. Further, the call in [2], in experiment [3], in [4], in experiment [6], in experiment [7] and in experiment [8] was inactive. Besides, the call in experiment [10] was inactive.

Consider `C=CCc1ccc(OC)c(OC)c1`, for which the outcome in [1], in [2], in [3], in experiment [4], in [5] and in [6] was inactive. Moreover, the outcome in experiment [7], in experiment [8] and in [9] was inactive.

In the case of `Cc1ccc(C(C)(C)C)c(O)c1`, the AC50 in experiment [1] was 164 µM (active); in experiment [2] it was 65.3 µM (active); in experiment [3], 144 µM (active); in [4], 182 µM (active); in experiment [5], 27.6 µM (active); in [6], 32.6 µM (active). Also, the AC50 in experiment [7] was 34.6 µM (active). Moreover, the outcome in [8] was inactive.

With `CCCCCCC(CCCCCCCCCCC(=O)OCC(COC(C)=O)OC(C)=O)OC(C)=O` (centres undefined), the result in [1], in experiment [2], in experiment [3], in [4], in experiment [5] and in experiment [6] was inactive. The result in [7], in [8] and in [10] was inactive. In addition, in experiment [9], the AC50 was 13.8 µM (active).

Consider `O=C(O)c1[nH]n(-c2ccc(S(=O)(=O)O)cc2)c(=O)c1N=Nc1ccc(S(=O)(=O)O)cc1`, for which the call in experiment [1], in [2], in experiment [3], in experiment [4], in experiment [5] and in experiment [6] was inactive. In addition, the outcome in experiment [7], in [8], in experiment [9] and in experiment [10] was inactive.

With `CC1=C(C)S(=O)(=O)CCS1(=O)=O`, the molecule was called inactive in experiment [1], in [3], in [5], in experiment [6], in experiment [7] and in [8]. Moreover, the call in [9] was inactive. Also, the AC50 in experiment [2] is 17.8 µM (active); in experiment [4], 130 µM (active).

For the molecule `NCCOCCOCCN`, the molecule was called inactive in [1], in [2], in experiment [3], in experiment [4], in [5] and in [6]. The result in experiment [7], in [8] and in experiment [9] was inactive.

As for `CCCCCCCC(=O)OC`, the outcome in [1], in experiment [2], in experiment [3], in [4], in [5] and in experiment [6] was inactive. The result in experiment [7], in [8] and in experiment [9] was inactive.

For the molecule `CCCCC(CC)COC(=O)CCCCCCCC(=O)OCC(CC)CCCC` (centres undefined), the call in experiment [1], in [2], in experiment [3], in [4], in [5] and in [6] was inactive. The result in experiment [7], in experiment [8] and in experiment [9] was inactive.

Take `Cc1cc(Cc2ccc(N)c(C)c2)ccc1N`: the molecule was called inactive in experiment [1], in experiment [2], in [3], in experiment [4], in experiment [5] and in experiment [6]. Also, the outcome in [7] and in experiment [8] was inactive.

Consider `COc1ccc(OC(F)(F)F)cc1CN[C@H]1CCCN[C@H]1c1ccccc1`, for which the molecule was classed as inactive in [1], in [3], in [7], in experiment [9] and in [10]. Moreover, the AC50 in experiment [2] is 11 µM (active); in [4], 2.91 µM (active); in experiment [5] it was 6.74 µM (active); in experiment [6], 20 µM (active); in experiment [8], 26.9 µM (active).

Take `CC(=O)[C@@]1(O)CC[C@H]2[C@@H]3CCC4=CC(=O)CC[C@]4(C)[C@H]3CC[C@@]21C`: in [1], the AC50 is 20.4 µM (active) and 51.9 µM (active). Further, the molecule was classed as inactive in experiment [1], in experiment [2], in experiment [3], in [5], in [6] and in [7]. The outcome in experiment [8], in experiment [9] and in [10] was inactive.

For `CCCCc1nc2cccnc2n1Cc1ccc(-c2ccccc2-c2nnn[nH]2)cc1`, the molecule was classed as inactive in experiment [1], in experiment [3], in experiment [4], in experiment [5], in experiment [6] and in experiment [7]. Further, the result in experiment [8] and in experiment [9] was inactive. Moreover, the AC50 in experiment [2] is 100 µM (active).

Regarding `c1ccc2occc2c1`, the molecule was called inactive in [1], in experiment [2], in experiment [3], in [4], in experiment [5] and in experiment [6]. Moreover, the result in experiment [7], in experiment [8] and in experiment [9] was inactive.

Take `CN(C)CCCN(C)CCCN(C)C`: the call in experiment [1], in experiment [2], in [3], in experiment [4], in experiment [5] and in [6] was inactive. The result in [7] and in experiment [8] was inactive.

Turning to `CC(=O)O[C@]1(C(C)=O)CC[C@H]2[C@@H]3C=C(Cl)C4=CC(=O)[C@@H]5C[C@@H]5[C@]4(C)[C@H]3CC[C@@]21C`, the molecule was called inactive in experiment [1], in [2], in experiment [3], in [5], in experiment [6] and in [7]. Further, the outcome in [8], in experiment [9] and in [10] was inactive. Also, the AC50 in experiment [2] was 48.4 µM (active) [middle of 4 runs]; in experiment [3] it was 73.6 µM (active) and 64.9 µM (active) and 45.3 µM (active); in [10], 100 µM (active).

On to `Oc1ccc(O)cc1`, for which the result in [1], in experiment [3], in experiment [4], in experiment [5], in experiment [6] and in [9] was inactive. Besides, the AC50 in experiment [2] was 16.6 µM (active); in experiment [7], 15.6 µM (active); in [8] it was 20 µM (active).

For the molecule `CCCCC(CC)CO` (centres undefined), the call in experiment [1], in [2], in experiment [3], in experiment [4], in experiment [5] and in [6] was inactive. Further, the outcome in [7], in experiment [8] and in experiment [9] was inactive.

As to `CCOCCOCCO`, the call in [1], in experiment [2], in experiment [3], in experiment [4], in experiment [5] and in experiment [6] was inactive. The outcome in [7], in [8] and in experiment [9] was inactive.

`CC(=O)S[C@H](C(=O)N[C@H]1Cc2ccccc2[C@H]2CCC[C@@H](C(=O)O)N2C1=O)C(C)C`: the result in experiment [1], in [2], in [3], in experiment [4], in experiment [5] and in experiment [6] was inactive. Besides, the result in experiment [7] and in [8] was inactive.
